G9a block: G9a (human) methyltransferase inhibition; Q96KQ7; G9a H3K9 monomethylation, AlphaScreen, 2 h; Potency, µM (titrated, usually from 102 µM), without a hit: at the top dose activity, negative = inhibition, hits mostly inhibitors; actives 8.8% (n = 350,000); AID 504332; also: % is scaled to controls: 0 for no effect and ±100 for the full control effect; nearly all actives have a fitted effect of over 75% in size
Target sequence (Q96KQ7 913-1193 limits assumed): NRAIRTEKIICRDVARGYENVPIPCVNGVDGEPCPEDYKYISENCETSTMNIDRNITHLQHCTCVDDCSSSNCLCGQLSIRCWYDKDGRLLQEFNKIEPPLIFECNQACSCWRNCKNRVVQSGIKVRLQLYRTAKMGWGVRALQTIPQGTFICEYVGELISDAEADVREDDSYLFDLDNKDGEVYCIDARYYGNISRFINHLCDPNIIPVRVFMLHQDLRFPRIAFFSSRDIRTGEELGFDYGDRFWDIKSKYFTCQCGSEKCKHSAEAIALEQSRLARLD
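Compounds were preincubated with 20 nM G9a for 15 min, after which biotinylated H3K9 peptide (500 nM) and SAM (20 uM) started a 2 h room-temperature reaction. Monomethylated product was quantified by antibody-based AlphaScreen chemiluminescence.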
HP1b chromo inh: inhibitors of HP1-beta chromodomain binding to methylated histone tails | Potency, µM (top dose mostly 114 µM), for inactives: at the top dose activity change, negative = inhibition, actives largely listed as inhibitors | P83916 | actives 0.56% (n = 390,000) | AlphaScreen HP1-beta / biotin-H3K9me3 peptide binding; also: nearly all actives have a fitted effect of over 70% in size
Target sequence (P83916 whole entry, looked up): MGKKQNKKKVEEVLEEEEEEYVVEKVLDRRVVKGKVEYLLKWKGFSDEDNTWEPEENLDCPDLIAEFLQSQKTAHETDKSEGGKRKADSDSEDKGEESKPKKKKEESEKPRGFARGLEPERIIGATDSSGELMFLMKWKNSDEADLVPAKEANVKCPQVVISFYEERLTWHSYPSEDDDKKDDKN
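Compound inhibition of the preformed complex between 50 nM HP1-beta and 50 nM biotinylated H3K9me3 peptide was read by AlphaScreen. Buffer was PBS pH 7.4 with 0.01% Tween-20. Incubations ran 30 min at room temperature, with 10 ug/mL donor/acceptor beads.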
BAZ2B block: blocks human BAZ2B; Q9UIF8; AlphaScreen BAZ2B-H3K14Ac peptide displacement; Potency, µM (highest dose often 114 µM), for the others: at the highest dose activity change, negative = inhibition, usual class: inhibitors; actives 4.4% (n = 360,000); also: % is scaled to controls: 0 for no effect and ±100 for the full control effect; nearly all actives have a fitted effect of over 60% in size
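AlphaScreen displacement: compounds (up to 110uM) incubated 30 min at room temperature with a preformed 50 nM BAZ2B/50 nM biotinylated H3K14Ac peptide complex in PBS pH 7.4 with Tween-20. Donor and acceptor beads at 10 ug/mL final added, 20 min light-protected before reading.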
JMJD2A Tudor inh: JMJD2A Tudor domain (human) inhibition; Potency, µM (top dose mostly 114 µM), inactives show at the highest dose activity change, negative = inhibition, actives largely listed as inhibitors; AlphaScreen JMJD2A-Tudor / H3K4me3 peptide binding; actives 4.4% (n = 390,000); O75164; also: % is scaled to controls: 0 for no effect and ±100 for the full control effect; nearly all actives have a fitted effect of over 50% in size
GLS inhibitor: blocks human kidney-isoform glutaminase activity; AID 624170; actives 0.21% (n = 410,000); GLS enzymatic activity, qHTS titration; Potency, µM (titrated, usually from 45.5 µM), without a hit: top-dose activity change, negative = inhibition, usual class: inhibitors; O94925; also: % is scaled to controls: 0 for no effect and ±100 for the full control effect
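Coupled fluorescence readout: glutamate oxidase/HRP/Amplex Red detect glutamate formed by hKGA from L-glutamine (1 mM solution added). Buffer 45 mM KH2PO4 pH 8.2, 0.02% Tween-20; reads at t0 and 30 min RT.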
Numbers without * were called inactive; ? = inconclusive; nt = no result given; [ ] = remark or other dose. In the library only some 10% were active in any assay of this set; here they are far more common. Calls follow the shape of the dose curve; as a rule, active = well fitted curve in the direction sought with a large enough effect; inconclusive = small, poorly fitted or top-dose-only effect, or another doubt; inactive = no such curve, though single readings can be large; an effect the other way counts as inactive or inconclusive. Potency is read from the fitted curve at half-maximal effect.

SMILES | G9a block | HP1b chromo inh | BAZ2B block | JMJD2A Tudor inh | GLS inhibitor
O=C(Cn1cnc2cc([N+](=O)[O-])ccc2c1=O)NCCc1ccc(Cl)cc1 | 0% | 21% | -1% | -3% | -4%
S=c1[nH]c(-c2ccccc2)cn1/N=C/c1cccnc1 | 2.5µM* | 31% | -19% | 0.79µM* | -6%
Cc1ccc2c(=O)cc(CSc3ccccc3)[nH]c2c1C | 20%[59 µM] | 18%[57 µM] | 8% | -15% | 13%
CCOc1ccc2nc(SC3CC(=O)N(c4ccccc4)C3=O)sc2c1 (stereo unspecified) | ? | 76% | 0% | ? | -7%
COc1ccc(NC(=O)c2cc(C3CC3)nc3c2c(C)nn3-c2ccccc2)c(OC)c1 | 0%[59 µM] | 24% | -1%[57.1 µM] | -11% | -13%
Cc1ccc(C)c(N2CCN(C(=O)c3cc(S(=O)(=O)N4CCCCC4)cn3C)CC2)c1 | -30%[59 µM] | -2%[57 µM] | -30% | ? | -7%
CCOC(=O)C1CCCCN1Cc1ccc(F)c(Br)c1 (stereo unspecified) | 22µM* | ? | 12% | ? | -3%
COc1ccc(-c2nc(-c3ccccc3)c(-c3cccs3)[nH]2)cc1OC | -5%[12.7 µM] | -22% | 9% | 40µM* | -3%
COc1ccc(N2CCN(CC(O)COc3ccc([N+](=O)[O-])cc3)CC2)cc1 (stereo unspecified) | ? | 7% | -36% | ? | 6%
CC(=O)c1ccc(S(=O)(=O)N2CCN(c3ccnc4cc(Cl)ccc34)CC2)cc1 | nt | nt | nt | nt | -2%
Cc1ccc(C)c(-n2c3nc(=O)n(C)c(=O)c-3cc3ccccc32)c1 | 79µM* | 36% | -35% | -15% | 0%
COc1ccccc1Cn1c(=S)[nH]c2ccc(Br)cc2c1=O | 15% | 33% | 2% | -20% | 0%
Cc1[nH]n(-c2ccccc2)c(=O)c1N=Nc1ccc(C(=O)O)cc1 | 79µM* | 4% | -38% | ? | 19%
CCOc1ccc(S(=O)(=O)n2nc(C)cc2C)c2ccccc12 | ? | 32% | 4% | 6% | 4%
O=C(Cc1nc2ccccc2[nH]1)c1ccc(Br)cc1 | 45µM* | 19% | -27% | -29% | 1%
Oc1ccc(N2CCN(Cc3cc4c(cc3Br)OCCO4)CC2)cc1 | 1.8µM* | ? | 40µM* | 35µM* | 20%
COC(=O)C(c1ccccc1)C(C(=O)OC)c1ccccc1 (stereo unspecified) | 32% | 32% | 7% | -12% | 6%
Cc1nc(-c2cccc(C(F)(F)F)c2)sc1C(=O)O | 56µM* | 3% | ? | -9% | 7%
FC(F)(F)c1ccc(CN2CCN(Cc3ccco3)CC2)cc1 | 50µM* | 19% | -1% | -7% | -8%
Cc1ccc(C(=O)c2cc3c(cc2N)OCCO3)cc1 | 28µM* | -15% | 35µM* | 50µM* | 13%
CN1CCN(c2ccccc2NC(=O)c2ccc(-c3ccc(Cl)cc3Cl)o2)CC1 | 45µM* | 4% | ? | ? | 2%
CCN1CCc2c(sc(NC(=O)C3CCCCC3)c2C(=O)OC)C1 | nt | 20% | -9% | -31% | 17%
Oc1cc(O)cc(O)c1 | 12%[59 µM] | nt | nt | nt | -23%
Cc1ccc(C(C)C)c(OCCn2ccnc2C)c1 | 10µM* | ? | 50µM* | 1.3µM* | -3%
COc1cc(C(=O)Nc2nnc(C(C)(C)C)s2)c([N+](=O)[O-])cc1OC | 10µM* | ? | -2% | -7%[57.1 µM] | 0%
SMILES | G9a block | HP1b chromo inh | BAZ2B block | JMJD2A Tudor inh | GLS inhibitor
CCOC(=O)c1ccc(NS(=O)(=O)c2ccc(-c3coc(C)n3)cc2)cc1 | 25% | 31% | -4%[57.1 µM] | -13% | -6%
O=C(CSc1ccc(C(F)(F)F)cc1[N+](=O)[O-])N1CCOCC1 | 5%[0.501 µM] | 10% | 1% | -22% | -7%
CCCCNC(=O)CSc1nc2n[nH]c(C)c2c(=N)n1-c1ccccc1CC | 4%[59 µM] | 37% | -2% | -2% | ?
Cc1ccc2[nH]c(=O)c(CN(Cc3ccc4c(c3)OCO4)Cc3nnnn3Cc3ccco3)cc2c1 | ? | 1% | -25% | -32% | 1%
Cc1ccc(Cn2c(CCNc3nc(-c4ccc(Cl)c([N+](=O)[O-])c4)cs3)nc3cc(C(=O)NCCCO)ccc32)cc1 | nt | 2% | nt | 35µM* | 8%
COc1ccc(CNC(=O)CN2C(=O)NC(Cc3ccccc3)(c3ccccc3)C2=O)cc1OC (stereo unspecified) | 8.9µM* | 32% | 4% | -2% | -10%
Cc1cc(C)cc(N2CC(C(=O)OCC(=O)Nc3cc(C)on3)CC2=O)c1 (stereo unspecified) | 50µM* | 12% | -9% | -3% | -1%
CCOc1ccc(-n2c(=O)[nH]c3sc4c(c3c2=O)CCCC4)cc1 | -7% | 24% | 11% | -11% | -1%
S=c1[nH]nc(-c2ccco2)n1/N=C/c1c(Cl)cccc1Cl | 0.4µM* | 51% | 0% | ? | -4%
CC(C)[C@@H]1NC(=O)c2cc([N+](=O)[O-])cc(I)c2NCC[C@@H](C(N)=O)NC(=O)[C@H](CO)NC1=O | 13µM* | nt | ? | nt | nt
Cc1nn(-c2ccccc2)c(C)c1C(=O)OCC(=O)Nc1ccc2c(c1)OCO2 | 79µM* | -2% | -7% | ? | 3%
S=c1[nH]nc(-c2cccnc2)n1Cc1ccccc1 | 1.3µM* | 11% | -5% | 8.9µM* | -8%
COC(=O)Cc1c[nH]c2cccc(OCC(O)CN(Cc3ccc([N+](=O)[O-])cc3)C(C)(C)C)c12 (stereo unspecified) | nt | ? | 71µM* | ? | 13%
COc1ccccc1/C=C1\SC(=S)N(C(C(=O)O)c2ccccc2)C1=O (stereo unspecified) | ? | 28% | -36% | 3%[11.4 µM] | 26%
COc1cc(NS(=O)(=O)c2ccc(NC(=O)COc3cccc(C)c3)cc2)nc(OC)n1 | 25µM* | 4% | 1% | -14% | 0%
COc1ccc2nc(NC(=O)C3CCCN(S(=O)(=O)c4cccs4)C3)sc2c1 (stereo unspecified) | -8%[12.7 µM] | -27% | -3% | -20% | -4%
O=C(c1ccc2nc(-c3ccco3)c(-c3ccco3)nc2c1)N1CCN(c2ncccn2)CC1 | 35µM* | 7% | ? | 89µM* | -9%
COc1cc(C(CCN2CCN(c3ccccc3)CC2)c2c(OC)cc(OC)c3c(C)cc(=O)oc23)cc(OC)c1OC (stereo unspecified) | -119%[59 µM] | -29% | ? | ? | 12%
COC(=O)C1=C(C(=O)OC)SC(=C2C(=S)C(C)(C)N(C(=O)CC(C)C)c3ccccc32)S1 | 7.9µM* | -77% | 4µM* | 11µM* | -7%
Cc1ccc(N=C/C(C(=O)C(F)(F)F)=C(\O)c2ccco2)cc1Cl | 45µM* | 29% | 0% | ? | 7%
CCCCNc1c(-c2ccc(OC)c(SC3CCCCC3)c2)nc2ccc(C)cn12 | nt | 21% | nt | ? | 28%
Clc1ccccc1CN1CCN(c2ncccn2)CC1 | 32µM* | ? | ? | 1µM* | 5%
COc1ccccc1C(=O)N/C(=C/c1cccc([N+](=O)[O-])c1)C(=O)Nc1cccc(C(=O)O)c1 | 2% | -2% | -1% | 13µM* | -15%
